Compounds with a hit are over-represented: about 19% of the library has one in this group of screens.
DT40 TDP1 CPT – qHTS for Inhibitors of human tyrosyl-DNA phosphodiesterase 1 (TDP1): qHTS in cells in presence of CPT. chicken DT40 Tdp1-/-;hTDP1 cells + 20 nM CPT, ATP luminescence, 48 h. AID 686979, 2013. 420,000 tested, 12% active. Potency, µM (top dose mostly 46.2 µM), for the others: top-dose activity change, negative = growth inhibition, usual class: inhibitors; further: potency means the concentration at half of the fitted maximal effect; nearly all actives have a fitted effect of over 55% in size
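Chicken DT40 Tdp1-/- cells complemented with human TDP1, 400 cells/well, exposed to compounds plus 20 nM camptothecin for at least 48 h at 37 C; viability read as ATP content by CellTiter-Glo luminescence.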
HT1080-NT tox – qHTS for induction of synthetic lethality in tumor cells producing 2HG: qHTS for the HT-1080-NT fibrosarcoma cell line; Potency, µM (doses to about 46.1 µM), for the others: top-dose activity, negative = less viability, usual class: cytotoxic; 360,000 tested, 1.6% active; AID 686970, 2013; HT-1080-NT fibrosarcoma viability, CellTiter-Glo ATP luminescence, 48 h;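 further: NT is the 2HG producing partner of a matched IDH1 knockdown line; potency means the concentration at half of the fitted maximal effect; 0% = DMSO-treated cells and -100% = media-only wells without cells; nearly all actives have a fitted effect of over 55% in size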
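Fibrosarcoma NT cells, 750 per well in 5% FBS RPMI, were exposed to compound for 48 hours. Viability: CellTiter-Glo luminescence.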
TDP1 cell noCPT – qHTS for Inhibitors of human tyrosyl-DNA phosphodiesterase 1 (TDP1): qHTS in cells in absence of CPT; AID 686978, 2013; DT40 Tdp1-/- hTDP1 cells, no CPT, ATP luminescence, 48 h; 420,000 tested, 15% active; Potency, µM (series often up to 46.2 µM), without a hit: at the top dose activity change, negative = growth inhibition, hits mostly inhibitors; further: potency means the concentration at half of the fitted maximal effect; nearly all actives have a fitted effect of over 55% in size
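Growth kinetics read by CellTiter-Glo luminescence after ≥48 hr at 37 °C. Cells: DT40 Tdp1-/- stably carrying human TDP1, 400 per well, compound exposure in the absence of CPT (DMSO vehicle).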
HT1080 IDH1KD tx – qHTS for induction of synthetic lethality in tumor cells producing 2HG: qHTS for the HT-1080-IDH1KD cell line. Potency, µM (highest dose often 46.1 µM), for the others: top-dose activity, negative = toxicity, hits mostly cytotoxic. HT-1080 IDH1 knockdown viability, ATP luminescence, 48 h. AID 686971, 2013. 360,000 tested, 2% active;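 further: potency means the concentration at half of the fitted maximal effect; 0% = DMSO wells and -100% = cell-free medium wells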
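Assay cells: HT-1080 with IDH1 knockdown, 750 per well, RPMI/5% FBS. Exposure: 48 h at 37 °C following 2 h pre-incubation. Read: CellTiter-Glo luminescence; fitted concentration-response, curve class assigned.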
IL-1B inflam inh – qHTS for Inhibitors of Inflammasome Signaling: IL-1-beta AlphaLISA Primary Screen. THP-1 LPS/ATP IL-1B secretion, AlphaLISA, 16 h; stronger effect = lower value. activity change, % at 57.5 µM. 360,000 tested, 4.7% active. AID 743279, 2014; in the data active means activity change below about -50%; inconclusive means mostly about -30% to -49%
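Secreted IL-1B measured by AlphaLISA bead assay after 16 h compound exposure of THP-1 cells; compounds (final up to 57.5 uM) added 1 h before LPS (250 ng/mL) and ATP (1.25 mM) stimulation; lower signal means less secretion.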
* marks the source's active call; other numbers are inactive results; ? = inconclusive; . = no result shown; ! = not confirmed by another sample; [ ] = another dose, or the depositor's remark. Unless noted, the call rests on the fitted dose curve; in most records, active means well fitted curve in the direction sought with a large enough effect; inconclusive means small, poorly fitted or top-dose-only effect, or another doubt; inactive means no such curve, though single readings can be large; an effect the other way counts as inactive or inconclusive. Unless noted, on the % scale 0 is the no-effect control and ±100 the full control effect.

SMILES	DT40 TDP1 CPT	HT1080-NT tox	TDP1 cell noCPT	HT1080 IDH1KD tx	IL-1B inflam inh
COc1cccc2c(=O)c3c(cnn3C)n(C)c12	-10%	-3%	?	-8%	-54*
Cc1cccc(N2CCN(C(=O)Cc3ccc(-n4c(=O)[nH]c5ccsc5c4=O)cc3)CC2C)c1 (configuration not stated)	3%	-6%	?	3%	-16
CC(=O)Nc1ccc(NC(=O)CN(c2ccc(C(C)C)cc2)S(=O)(=O)c2ccccc2)cc1	-7%	-13%	-6%	-14%	-16
Cc1cccc(NC(=O)c2cccc([N+](=O)[O-])c2O)c1C	16µM*	?	13µM*	?	5
O=C(CSc1nnc(C2CCCCC2)o1)Nc1ccccc1Cl	4%	-13%	?	-10%	-12
COc1cccc(/C=C2\SC(=S)NC2=O)c1OS(=O)(=O)c1ccc(NC(C)=O)cc1	-9%	0%	-21%	-17%	15
CC1(C(=O)NCc2ccccc2)Cc2c(-c3ccc4c(c3)OCO4)ccnc2O1 (configuration not stated)	0.65µM*	?	0.82µM*	?	73
O=C(CCC(=O)Nc1ccc(F)cc1)N/N=C/c1ccccc1O	?	-1%	?	-16%	150
CC(=O)N1c2ccc(S(=O)(=O)N3CCC(C(=O)Nc4cc(C)cc(C)c4)CC3)cc2CC1C (configuration not stated)	?	-2%	?	-1%	0
COc1ccc(NC(=O)c2ccc(CN3C(=O)CCn4nc(C)cc43)cc2)c(OC)c1	0%	.	9%	.	.
CCN1c2ccccc2-c2nc3ccccc3n2C1c1cccs1 (configuration not stated)	23µM*	-16%	13µM*	-1%	21
COc1ccccc1C(=O)NC(CCSC)C(=O)NNC(=O)c1ccccc1O (configuration not stated)	?	-27%	29µM*	?	72
CCn1c(C)cc(/C=C2/NC(=O)N(c3ccccc3)C2=O)c1C	?	2%	?	11%	-10
CN(c1ccccc1)S(=O)(=O)c1ccc(C(=O)Nc2cccc(S(=O)(=O)N3CCOCC3)c2)cc1	7.3µM*	-16%	7.3µM*	-22%	-12
COC(=O)C1=C(C)NC(=O)CC1c1ccc(C(=O)OC)cc1 (configuration not stated)	1%	2%	4%	0%	4
COc1ccccc1/C=C/CN1CCC(Oc2ccc(C(=O)N3CCCCC3)cc2)CC1	?	-3%	26µM*	-16%	-57*
Cc1ccc(C(=O)Nc2nc(-c3nnn(-c4cccc(C(F)(F)F)c4)c3C)ns2)cc1	3.3µM*	.	4.1µM*	.	.
CC(=O)Nc1ccc(C2=NNC(=Nc3ccc(S(=O)(=O)N4CCOCC4)cc3)SC2)cc1	?	-22%	?	?	-52*
O=C(COC(=O)c1n[nH]c2ccccc12)Nc1ccc(S(=O)(=O)N2CCCC2)cc1	23µM*	-22%	21µM*	-25%	-4
Oc1cccc(-c2c3nc(c(-c4cccc(O)c4)c4ccc([nH]4)c(-c4cccc(O)c4)c4nc(c(-c5cccc(O)c5)c5ccc2[nH]5)CC4)C=C3)c1	27µM*	.	19µM*	.	.
Cc1ccc(-c2nn(C)c(=O)c3ccccc23)cc1S(=O)(=O)NCCN1CCOCC1	?	-12%	?	-4%	-2
CCn1nc(C)cc1C(=O)Sc1ccc(Cl)cc1Cl	3.7µM*	?	3.7µM*	?	-62*
CC(C)C[C@@H](COCc1ccc(Cl)cc1)N1CCN(C(=O)c2ccc(C(F)(F)F)cc2)CCC1=O	?	?	21µM*	?	?
COc1ccc(N2C(=O)C(Cl)=C(Nc3c(C)n(C)n(-c4ccccc4)c3=O)C2=O)cc1	2.6µM*	1%	5.8µM*	-1%	-13
COc1ccc(-c2sc(Nc3ccccc3)n[n+]2-c2ccccc2)cc1Br	23µM*	-20%	15µM*	-26%	?
SMILES	DT40 TDP1 CPT	HT1080-NT tox	TDP1 cell noCPT	HT1080 IDH1KD tx	IL-1B inflam inh
Cc1ccc(-n2c(C)cc(C(=O)COC(=O)C3=NNC(=O)CC3)c2C)cc1	16µM*	-7%	?	-7%	5
CCOCCCn1c(SCC(=O)Nc2ccc(OC)cc2)nc2ccccc2c1=O	?	-7%	18µM*	-2%	-14
CCCCCCCCCCOC(=O)Cn1c(COc2cccc(C)c2)[n+](C)c2ccccc21	7.3µM*	?	4.6µM*	?	-97*
Cc1cc(C)cc(N(CCC(=O)O)S(=O)(=O)c2ccc(Cl)cc2)c1	4%	23%	10%	17%	18
COc1ccccc1OCCNC(=O)c1cc(C2CC2)nc2c1cnn2C(C)C	?	-9%	?	-4%	2
Cc1ccc(C(=O)COC(=O)CNC(=O)c2ccccc2)s1	-18%	2%	-4%	-4%	-15
CCN(CC)CCNC(=O)c1cc2c(=O)[nH]c3ccc(C)cc3c2s1	6%	.	-19%	.	.
COc1ccc2nc(N3CCCC3)[nH]c2c1	-8%	-2%	-4%	3%	8
O=C(Nc1ccc(-c2nc3cccnc3s2)cc1)c1cccnc1Cl	0%	6%	-29%	4%	20
CCN(C(=O)CSc1nnc(CNc2cccc(OC)c2)n1C1CCCCC1)C1CCS(=O)(=O)C1 (configuration not stated)	-12%	-2%	?	-6%	7
COc1cc(CN2CCN(C(=O)CC(C)C)CC2)c([N+](=O)[O-])cc1OC	-14%	7%	-25%	11%	38
COc1cccc2c1OC1(N3CCOCC3)CCCCC1C2C[N+](=O)[O-] (configuration not stated)	-28%	6%	?	-1%	-5
COc1cc(-c2nnc(-c3ccc(N4CCOCC4)cc3)o2)cc(OC)c1OC	6.5µM*	-17%	5.8µM*	11%	?
COc1cccc(NC(=O)Cn2c(=O)ccc3cc(S(=O)(=O)N4CCC(C)CC4)ccc32)c1	18µM*	.	16µM*	.	.
CN(Cc1ccc(OC(F)F)cc1)C(=O)c1ccc(S(=O)(=O)N(C)c2ccccc2)cc1	?	-11%	-14%	-5%	-18
Cc1cccc(NC(=O)CNC(=O)c2cccc(S(=O)(=O)NCc3cccs3)c2)c1C	?	0%	?	0%	-1
Cc1ccc(CN2CCN(Cc3cc(=O)c4ccccc4[nH]3)CC2CCO)o1 (configuration not stated)	0%	9%	17%	8%	-3
CCOc1ccc(CNC(=O)CN2N=C(c3ccccc3)CCC2=O)cc1OC	-5%	.	-1%	.	.
COc1ccc(N(CC(=O)NCCc2ccccc2)C(=O)CCC(=O)Nc2nccs2)c(OC)c1	?	-22%	?	-5%	7
COc1ccccc1CC(=O)N1CCOCC1	0%	2%	1%	6%	-4
Cn1c(=O)c2[nH]c(NN=Cc3cccc(Br)c3)nc2n(C)c1=O	23µM*	-11%	15µM*	-9%	-20
CC1(C)Cc2c(c(N3CCOCC3)nc3sc(C(=O)Nc4ccc(Cl)cc4)c(N)c23)CO1	?	14%	23µM*	15%	-1
Cc1cccc(C(=O)Nc2sc(C(=O)N3CCCC3)c(C)c2C#N)c1	?	3%	?	0%	-17

Source: PubChem BioAssay
